PLK1 PBD block: blocks phosphopeptide binding to human PLK1 polo-box domain; P53350; Potency, µM, for inactives: max response, negative = inhibition, most hits filed as inhibitors; 360,000 tested, 2.8% active; Plk1 PBD binding of FITC phosphopeptide, fluorescence polarization; note: series mostly up to about 57 µM; nearly all actives have a fitted effect of over 65% in size
TDP1 block: inhibitors of human tyrosyl-DNA phosphodiesterase TDP1; Q9NUW8; recombinant TDP1, AlphaScreen DNA substrate cleavage; Potency, µM (titrated, usually from 130 µM), for the others: at the highest dose activity change, negative = inhibition, most hits filed as inhibitors; 350,000 tested, 0.28% active; note: nearly all actives have a fitted effect of over 40% in size
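Here, a 5' biotin and 3' phosphotyrosine-FITC DNA oligonucleotide reports Tdp1 activity: intact substrate bridges AlphaScreen beads, while cleavage leaves a 3' phosphate and drops signal. All incubations at room temperature.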
GCN5L2 inh: inhibitors of human GCN5L2 histone acetyltransferase; GCN5L2 HAT assay, ThioGlo1 CoA-SH fluorescence; 390,000 tested, 0.21% active; Q92830; Potency, µM (top dose mostly 58.9 µM), inactives show top-dose activity change, negative = inhibition, most hits filed as inhibitors; AID 504327
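GCN5L2 (20nM final) in 50mM HEPES, 0.1mM EDTA pH 7.5, 0.01% Tween-20 was preincubated 15 min at room temperature with compound, then given ThioGlo1 (50uM), H3(1-25) peptide (75uM) and acetyl-CoA (70uM); CoA-thiol fluorescence (Ex340/Em540) was read at 0 and 20 min.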
VDR inh: vitamin D3 receptor (human) inhibition; VDR-SRC2-3 peptide fluorescence polarization, 2 h; Potency, µM, inactives show max response, negative = inhibition, most hits filed as inhibitors; P11473; AID 504847; 400,000 tested, 0.93% active
Target sequence (P11473 whole entry, looked up): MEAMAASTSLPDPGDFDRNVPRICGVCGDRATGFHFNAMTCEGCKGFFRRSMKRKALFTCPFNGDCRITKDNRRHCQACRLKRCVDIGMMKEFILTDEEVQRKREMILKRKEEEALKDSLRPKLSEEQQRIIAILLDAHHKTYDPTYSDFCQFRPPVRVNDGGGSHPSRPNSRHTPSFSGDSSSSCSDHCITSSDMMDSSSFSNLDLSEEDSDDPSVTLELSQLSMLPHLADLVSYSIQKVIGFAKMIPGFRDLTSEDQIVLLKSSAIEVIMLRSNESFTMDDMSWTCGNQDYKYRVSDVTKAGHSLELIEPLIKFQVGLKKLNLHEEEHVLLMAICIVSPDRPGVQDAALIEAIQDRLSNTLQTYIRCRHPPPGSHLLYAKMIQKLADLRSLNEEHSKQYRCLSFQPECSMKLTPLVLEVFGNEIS
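After 23 nl compound addition and a short centrifugation, plates sat for 2 hours at ambient temperature; polarization of fluorescence then indicated loss of VDR binding to peptide SRC2-3.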
DT40 TDP1 no CPT: qHTS for Inhibitors of human tyrosyl-DNA phosphodiesterase 1 (TDP1): qHTS in cells in absence of CPT | Potency, µM (doses to about 46.2 µM), for the others: top-dose activity change, negative = growth inhibition, actives largely listed as inhibitors | AID 686978, 2013 | 420,000 tested, 15% active | DT40 Tdp1-/- hTDP1 cells, no CPT, ATP luminescence, 48 h; note: nearly all actives have a fitted effect of over 55% in size
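No-CPT arm: Tdp1-/-;hTDP1 DT40 cells (400/well) plus compounds, incubated ≥48 hr at 37 °C. Readout CellTiter-Glo luminescence.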
TDP1 cell CPT: growth inhibition of DT40 Tdp1-/-;hTDP1 cells with camptothecin (screen for TDP1 inhibitors). chicken DT40 Tdp1-/-;hTDP1 cells + 20 nM CPT, ATP luminescence, 48 h. Potency, µM (top dose mostly 46.2 µM), for the others: top-dose activity change, negative = growth inhibition, usual class: inhibitors. 420,000 tested, 12% active. AID 686979; note: nearly all actives have a fitted effect of over 55% in size
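Chicken DT40 Tdp1-/- cells stably complemented with human TDP1 were seeded at 400 cells/well in medium containing 20 nM camptothecin, exposed to pin-transferred compounds, and grown at 37 °C for at least 48 hr. Viability was read as ATP luminescence.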
An asterisk follows results filed as active; [ ] = dose if it differs, or a comment. In the library only some 18% were active in any assay of this set; here they are far more common. Calls come from the whole dose curve; as a rule, active = well fitted curve in the direction sought with a large enough effect; inconclusive = small, poorly fitted or top-dose-only effect, or another doubt; inactive = no such curve, though single readings can be large; an effect the other way counts as inactive or inconclusive. % is set by controls: 0 for no effect and ±100 for the full control effect; potency is the fitted concentration of half-maximal effect.

How did O=C(Nc1cccc(Cl)c1Cl)c1ccc2c(c1)N(Cc1cccc(Cl)c1)C(=O)c1ccccc1S2=O (stereo not given) do in these assays?
TDP1 block: 4%; GCN5L2 inh: -2%; VDR inh: -1%; DT40 TDP1 no CPT: 2%; TDP1 cell CPT: -18%

Results for O=C(Cn1cnc2cc([N+](=O)[O-])ccc2c1=O)NCc1ccccc1 ?
PLK1 PBD block: -2%; TDP1 block: 0%; GCN5L2 inh: -3%; VDR inh: -27%; DT40 TDP1 no CPT: -22%; TDP1 cell CPT: -6%

Results for COc1ccc(C2N(Cc3ccccc3)C(=O)c3ccccc3N2C)cc1COc1ccc(NC(C)=O)cc1 (stereo not given) ?
TDP1 block: -10%

What do the screens show for `CN1CCN(c2ncc3nc(-c4ccc(Cl)cc4)c(=O)n(Cc4cccs4)c3n2)CC1`?
GCN5L2 inh: -7%; VDR inh: -9%; DT40 TDP1 no CPT: inconclusive; TDP1 cell CPT: inconclusive

Results for COC(=O)c1ccc(CCc2cc(O)ccc2O)cc1 ?
PLK1 PBD block: inconclusive; VDR inh: inconclusive; DT40 TDP1 no CPT: 5.2µM*; TDP1 cell CPT: 2.9µM*

How did Clc1ccc(NCc2ccsc2)cc1 do in these assays?
TDP1 block: 3%; GCN5L2 inh: inconclusive

How did COc1ccc(CN2CCNC(=O)C2CC(=O)N(C)CCCN2CCOCC2)cc1C (stereo not given) do in these assays?
PLK1 PBD block: -7%; TDP1 block: 3%; GCN5L2 inh: inconclusive; VDR inh: -8%; DT40 TDP1 no CPT: 18%; TDP1 cell CPT: 4%

What do the screens show for `COc1cc(OC)c2nc(-c3cc4c(c(OC)c3)OCCN(Cc3cn(C)nc3C)C4)cc(C)c2c1`?
DT40 TDP1 no CPT: inconclusive; TDP1 cell CPT: -6%[9.04 µM]

What do the screens show for `Cc1cc(-n2c(C)cc(C(=O)CSc3nnnn3-c3ccccc3)c2C)no1`?
PLK1 PBD block: 2%; TDP1 block: 0%; GCN5L2 inh: -7%; VDR inh: 10%; DT40 TDP1 no CPT: inconclusive; TDP1 cell CPT: inconclusive

Results for Cc1cccc(C(C)C)c1NC(=O)CN1C(=O)NC2(CCc3ccccc32)C1=O (stereo not given) ?
PLK1 PBD block: 2%; TDP1 block: -13%; GCN5L2 inh: -2%; VDR inh: 17%; DT40 TDP1 no CPT: -21%; TDP1 cell CPT: -15%

What do the screens show for `C[C@@H]1CCCCO[C@H](CN(C)C(=O)Nc2ccc(C(F)(F)F)cc2)[C@@H](C)CN([C@H](C)CO)C(=O)c2cc(NC(=O)c3ccncc3)ccc2O1`?
PLK1 PBD block: -11%; DT40 TDP1 no CPT: 15µM*; TDP1 cell CPT: 21µM*

How did O=C(COC(=O)c1ccccc1C(=O)c1ccc(Cl)c([N+](=O)[O-])c1)NC1CCCCCC1 do in these assays?
PLK1 PBD block: 0%; TDP1 block: 8%; GCN5L2 inh: -5%; VDR inh: 4%; DT40 TDP1 no CPT: 23µM*; TDP1 cell CPT: inconclusive

What do the screens show for `Cc1cc(Cl)ccc1NC(=O)CCC(=O)N/N=C/c1cc([N+](=O)[O-])ccc1O`?
PLK1 PBD block: 0%; TDP1 block: 2%; GCN5L2 inh: 1%; VDR inh: -7%; DT40 TDP1 no CPT: 8.2µM*; TDP1 cell CPT: 6.5µM*

What do the screens show for `CN1CC(=O)N(CC(=O)Nc2cccc(C#N)c2)c2ccccc2C1=O`?
TDP1 block: 3%; GCN5L2 inh: -23%; VDR inh: 2%; DT40 TDP1 no CPT: 24%; TDP1 cell CPT: -2%

How did O=C1[C@@H]2Cc3c([nH]c4ccccc34)C(c3ccc([N+](=O)[O-])cc3)N2C(=O)CN1C1CC1 (stereo not given in full) do in these assays?
PLK1 PBD block: -11%; GCN5L2 inh: -18%; VDR inh: -10%; DT40 TDP1 no CPT: 4.6µM*; TDP1 cell CPT: 2.6µM*

How did CCCCCCCCN1C(=O)[C@H](CC(=O)N2CCOCC2)C[C@@]2(C(=O)OCC)CCCC=C12 do in these assays?
PLK1 PBD block: -7%; DT40 TDP1 no CPT: 9.2µM*; TDP1 cell CPT: 12µM*

How did Cc1ccc(C)c(NC(=O)Cn2c(=O)ccc3cc(S(=O)(=O)N4CCCC4)ccc32)c1 do in these assays?
TDP1 block: 4%; GCN5L2 inh: 2%; VDR inh: -3%; DT40 TDP1 no CPT: inconclusive; TDP1 cell CPT: inconclusive

What do the screens show for `Cc1ccc(N=Cc2cccc(O)c2O)c(C)c1`?
TDP1 block: 12%; GCN5L2 inh: -20%; VDR inh: 20µM*; DT40 TDP1 no CPT: inconclusive; TDP1 cell CPT: 20µM*

How did COc1ccc(Nc2nnc(-c3cc4cc(Cl)ccc4oc3=O)s2)cc1 do in these assays?
TDP1 block: -3%[12.3 µM]; GCN5L2 inh: 1%; VDR inh: -16%; DT40 TDP1 no CPT: 7%; TDP1 cell CPT: 14%

Results for CCSc1nnc(NC(=O)C(C)(C(F)(F)F)C(F)(F)F)s1 ?
PLK1 PBD block: -16%; TDP1 block: 7%; GCN5L2 inh: 0%; VDR inh: -4%; DT40 TDP1 no CPT: 18µM*; TDP1 cell CPT: 23µM*

Results for COC(=O)[C@]12CCCCC=C1N(Cc1ccc(Cl)cc1Cl)C(=O)[C@H](CC(=O)N1CCOCC1)C2 ?
PLK1 PBD block: -14%; DT40 TDP1 no CPT: inconclusive; TDP1 cell CPT: inconclusive

What do the screens show for `Cc1ccc(-n2c(C)cc(C(=O)CSc3nnnn3C)c2C)cc1`?
PLK1 PBD block: -6%; TDP1 block: 8%; GCN5L2 inh: 0%; VDR inh: 11%; DT40 TDP1 no CPT: 21µM*; TDP1 cell CPT: 18µM*

How did COc1cccc(/C=N/NC(=O)c2ccoc2C)c1O do in these assays?
PLK1 PBD block: -4%; TDP1 block: 7%; GCN5L2 inh: -5%; VDR inh: 7%; DT40 TDP1 no CPT: 0.73µM*; TDP1 cell CPT: 3.3µM*

How did N#CCc1c(C#N)c(N)nc(N2CCN(c3ccc(F)cc3)CC2)c1C#N do in these assays?
PLK1 PBD block: -6%; TDP1 block: 7%; GCN5L2 inh: -1%; VDR inh: 3%; DT40 TDP1 no CPT: inconclusive; TDP1 cell CPT: inconclusive

What do the screens show for `O=C(NCc1cccnc1)c1ccc(COc2ccccc2Cl)cc1`?
PLK1 PBD block: -5%; TDP1 block: -2%; GCN5L2 inh: -8%; VDR inh: -3%; DT40 TDP1 no CPT: 13µM*; TDP1 cell CPT: inconclusive

How did Cc1ccc(S(=O)(=O)NCC(=O)N2CCC(C)CC2)cc1 do in these assays?
PLK1 PBD block: 30µM*; TDP1 block: 3%; GCN5L2 inh: 0%; VDR inh: -25%; DT40 TDP1 no CPT: -13%; TDP1 cell CPT: -8%

What do the screens show for `COc1ccc(CCn2nnnc2C(c2ccc(C)cc2)N2CCN(C)CC2)cc1OC` (stereo not given)?
PLK1 PBD block: -1%; TDP1 block: 2%; GCN5L2 inh: -3%; VDR inh: 25%; DT40 TDP1 no CPT: -10%; TDP1 cell CPT: 2%

Screening data deposited in PubChem BioAssay by National Center for Advancing Translational Sciences (NCATS).
